Source: PubChem BioAssay AID624483 (NMMLSC, 2012)
The whole screen tested about 360,000 compounds, of which about 11,000 (3.1%) were called active. Inconclusive results (about 2%) are left out. Cut-off read from the data, not from the text of the source: active = fluorescence intensity above about 16000; inconclusive = no clear call, values can overlap the other calls; inactive = below that. Shown is part of a subset that was picked to be rich in actives.

assay: compound fluorescence in toxin protease inhibitor counterscreen, primary screen, artefact control for toxin protease inhibitor project, biochemical, multiplex microsphere, HTS (AID 624483); conditions: compound autofluorescence counterscreen, microsphere flow cytometry; active compounds read high

SMILES | fluorescence intensity
Cn1c(NCc2cccnc2)nc2cc(-c3ccc(F)cc3)sc2c1=O | 2810 (inactive)
Cc1cccc(NC(=O)CSc2nnc(CCNC(=O)OC(C)(C)C)o2)c1C | 3990 (inactive)
CC(C)(C)S(=O)(=O)N1Cc2cc(CO)cc(CCO)c2[C@H]1CCO | 3670 (inactive)
O=C(C1CCCO1)N1CCC(c2nc3ccccc3[nH]2)CC1 (stereo not drawn) | 9970 (inactive)
COC(=O)Cc1cc(=O)oc2c(C)c(O)ccc12 | 19200 (active)
CC(C)(C)SCCSC1=CC(=O)CC(c2ccccc2)C1 (stereo not drawn) | 3630 (inactive)
O=C1CCCN1CCCNc1ncnc2c1[nH]c1ccccc12 | 23000 (active)
CNC(=S)N1N=C(c2ccccc2)CC1c1ccc(Br)cc1 (stereo not drawn) | 23900 (active)
CCOc1cc2[nH]c(=S)n(Cc3ccc(C(=O)NCCOC)cc3)c(=O)c2cc1OCC | 20100 (active)
CCN(CC)c1ncnc2c1ncn2[C@H]1CN(Cc2cccs2)C[C@@H](CO)O1 | 3720 (inactive)
Cc1nc2nc(C)c(CCC(=O)N3CCC4(CC3)OCCO4)c(C)n2n1 | 8020 (inactive)
CC(C)NC(=O)NNc1c(Cl)cncc1Cl | 3840 (inactive)
Cc1cc(CNCc2c(C(=O)N(C)Cc3ccccc3)nc3ccccn23)nn1C | 2160 (inactive)
CCOc1ccc(C(=O)Nc2ccc(S(=O)(=O)Nc3cc(C)on3)cc2)cc1 | 3660 (inactive)
CC1=C(C(=O)N2CCOCC2)CC(CC(=O)NCC2CCCCC2)C(=O)N1Cc1ccc(F)cc1 (stereo not drawn) | 3780 (inactive)
Cc1cccc(OCC(O)Cn2c(N3CCCCC3)nc3c2c(=O)[nH]c(=O)n3C)c1 (stereo not drawn) | 4090 (inactive)
CCc1nc2ccc(C(=O)NCc3ccc(OC)cc3)cn2c1N(CC)Cc1cccc(Br)c1 | 4320 (inactive)
CCOC(=O)[C@]12CCC=C1N(Cc1cccc3ccccc13)C(=O)[C@H](CC(=O)NCc1cccc(C(F)(F)F)c1)C2 | 4120 (inactive)
CC1CCN(S(=O)(=O)c2ccc(S(=O)(=O)NCc3ccco3)cc2)CC1 | 6420 (inactive)
Cc1cc(C)cc(OCc2nnc(SCC(=O)OC3CCCCC3)o2)c1 | 19000 (active)
COC(=O)c1ccc(OC(=O)c2cnccn2)cc1 | 4650 (inactive)
COc1ccccc1OCC(=O)O/N=C(\N)c1ccccn1 | 6210 (inactive)
COC(=O)C1=CN(C)C=C(C(=O)OC)C1c1ccc(Cl)cc1Cl | 3960 (inactive)
COc1ccc2c(c1)CCc1c(C(=O)N3CCc4ccccc4C3)noc1-2 | 21600 (active)
COCCn1c(CN2CCC(Cc3ccccc3)CC2)nc2c1c(=O)n(C)c(=O)n2C | 2950 (inactive)
COC(=O)c1ccc2nc(-c3cccc(Br)c3)c(Cc3ccc(OC)cc3C)n2c1 | 5220 (inactive)
Cc1ccc(NC(=O)NC2CCCCC2)cc1S(=O)(=O)N1CCOCC1 | 3370 (inactive)
COc1ccc(OC)c(C(=O)c2coc3ccc(O)c(CN4CCOCC4)c23)c1 | 22400 (active)
